# Test results: article PMC8384837, “Expanding the binding specificity for RNA recognition by a PUF domain”
# Substitutions are numbered along the chain they refer to.
# Assays:
# Assay in all cases: yeast three-hybrid, YBZ-1, SC-Leu-His + 0.5 mM 3-AT, 4 days
# Details in all cases: tags: N-Gal4 AD-HA kept; label: inside an RPR1-promoter hybrid RNA with tandem MS2 sites; ssRNA
# PUM1 PUF domain R4-SNA = PUM1 PUF domain R4-SNA (Homo sapiens, UniProt Q14671 828-1176, N971S;H972N;Q975A)
# Procedure, shortened: (§1)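 Repeat regions from input (SC-Leu) and selection (SC-Leu-His + 0.5 mM 3-AT) plates were PCR-amplified and Illumina-sequenced after four days of growth. The cells were strain YBZ-1 with a LexA–MS2 coat fusion and a HIS3 reporter, co-expressing Pumilio-1 PUF domain libraries and matching RNA elements from a centromeric plasmid. The interaction score is the log change in variant frequency from input to selection, taken in log2 with a pseudocount of 1 for absent variants.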
# PUM1 PUF domain R3-WWD = PUM1 PUF domain R3-WWD (Homo sapiens, UniProt Q14671 828-1176, C935W;R936W;Q939D)
# Procedure, shortened: as §1
# PUM1 PUF domain R4-QFL = PUM1 PUF domain R4-QFL (Homo sapiens, UniProt Q14671 828-1176, N971Q;H972F;Q975L)
# Procedure, shortened: as §1
# PUM1 PUF domain R6-FWG = molecular target: T1, PUM1 PUF domain R6-FWG (Homo sapiens, UniProt Q14671 828-1176, N1043F;Y1044W;Q1047G)
# T1 sequence: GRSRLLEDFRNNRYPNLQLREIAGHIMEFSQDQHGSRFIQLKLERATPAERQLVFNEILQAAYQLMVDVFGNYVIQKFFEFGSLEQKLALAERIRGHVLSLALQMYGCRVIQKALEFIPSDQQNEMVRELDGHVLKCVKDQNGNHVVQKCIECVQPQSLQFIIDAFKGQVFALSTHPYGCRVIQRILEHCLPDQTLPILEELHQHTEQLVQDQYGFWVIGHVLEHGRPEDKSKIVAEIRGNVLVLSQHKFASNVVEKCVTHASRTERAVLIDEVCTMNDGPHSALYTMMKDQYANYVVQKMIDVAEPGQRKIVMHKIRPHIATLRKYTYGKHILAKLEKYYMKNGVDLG
# Procedure, shortened: as §1
# PUM1 PUF domain R6-GFQ = molecular target: T2, PUM1 PUF domain R6-GFQ (Homo sapiens, UniProt Q14671 828-1176, N1043G;Y1044F)
# T2 sequence: T1 sequence with F216G, W217F, G220Q
# Procedure, shortened: as §1
# PUM1 PUF domain R5-NRV = PUM1 PUF domain R5-NRV (Homo sapiens, UniProt Q14671 828-1176, C1007N;Q1011V)
# Procedure, shortened: as §1
# PUM1 PUF domain R6-PFE = molecular target: T3, PUM1 PUF domain R6-PFE (Homo sapiens, UniProt Q14671 828-1176, N1043P;Y1044F;Q1047E)
# T3 sequence: T1 sequence with F216P, W217F, G220E
# Procedure, shortened: as §1
# PUM1 PUF domain R1-QWR = PUM1 PUF domain R1-QWR (Homo sapiens, UniProt Q14671 828-1176, S863Q;R864W;Q867R)
# Procedure, shortened: as §1
# PUM1 PUF domain R5-KFR = PUM1 PUF domain R5-KFR (Homo sapiens, UniProt Q14671 828-1176, C1007K;R1008F;Q1011R)
# Procedure, shortened: as §1
# PUM1 PUF domain R5-RMR = PUM1 PUF domain R5-RMR (Homo sapiens, UniProt Q14671 828-1176, C1007R;R1008M;Q1011R)
# Procedure, shortened: as §1
# PUM1 PUF domain R5-DYD = PUM1 PUF domain R5-DYD (Homo sapiens, UniProt Q14671 828-1176, C1007D;R1008Y;Q1011D)
# Procedure, shortened: as §1
# PUM1 PUF domain R4-MPH = PUM1 PUF domain R4-MPH (Homo sapiens, UniProt Q14671 828-1176, N971M;H972P;Q975H)
# Procedure, shortened: as §1
# PUM1 PUF domain R8-RWE = PUM1 PUF domain R8-RWE (Homo sapiens, UniProt Q14671 828-1176, N1122R;Y1123W;Q1126E)
# Procedure, shortened: as §1
# PUM1 PUF domain R6-TWK = molecular target: T4, PUM1 PUF domain R6-TWK (Homo sapiens, UniProt Q14671 828-1176, N1043T;Y1044W;Q1047K)
# T4 sequence: T1 sequence with F216T, G220K
# Procedure, shortened: as §1
# PUM1 PUF domain R8-KKV = PUM1 PUF domain R8-KKV (Homo sapiens, UniProt Q14671 828-1176, N1122K;Y1123K;Q1126V)
# Procedure, shortened: as §1
# PUM1 PUF domain R3-RAP = PUM1 PUF domain R3-RAP (Homo sapiens, UniProt Q14671 828-1176, C935R;R936A;Q939P)
# Procedure, shortened: as §1
# PUM1 PUF domain R7-KCQ = PUM1 PUF domain R7-KCQ (Homo sapiens, UniProt Q14671 828-1176, S1079K;N1080C;E1083Q)
# Procedure, shortened: as §1
# PUM1 PUF domain R7-KRV = PUM1 PUF domain R7-KRV (Homo sapiens, UniProt Q14671 828-1176, S1079K;N1080R;E1083V)
# Procedure, shortened: as §1
# PUM1 PUF domain R5-KSI = PUM1 PUF domain R5-KSI (Homo sapiens, UniProt Q14671 828-1176, C1007K;R1008S;Q1011I)
# Procedure, shortened: as §1
# PUM1 PUF domain R7-ENS = PUM1 PUF domain R7-ENS (Homo sapiens, UniProt Q14671 828-1176, S1079E;E1083S)
# Procedure, shortened: as §1
sequence,measurement,setting,value
GGCUAGAACUAGUGGAUCCCCCGGCGCCCGGCGGCUCGAGCCCGGGUAAGUGUACAUAGUCUGCAUGCCGCCGGGCGCCAUGCCUGCAGGUCGACUCUAGAAAACAUG,binding signal,PUM1 PUF domain R4-SNA,3.14 log2 enrichment (interaction score)
GGCUAGAACUAGUGGAUCCCCCGGCGCCCGGCGGCUCGAGCCCGGGUAAGUGUAAGUAGUCUGCAUGCCGCCGGGCGCCAUGCCUGCAGGUCGACUCUAGAAAACAUG,binding signal,PUM1 PUF domain R3-WWD,5.41 log2 enrichment (interaction score)
GGCUAGAACUAGUGGAUCCCCCGGCGCCCGGCGGCUCGAGCCCGGGUAAGUGUAUAUAGUCUGCAUGCCGCCGGGCGCCAUGCCUGCAGGUCGACUCUAGAAAACAUG,binding signal,PUM1 PUF domain R4-QFL,4.92 log2 enrichment (interaction score)
same,binding signal,PUM1 PUF domain R4-SNA,4.15 log2 enrichment (interaction score)
GGCUAGAACUAGUGGAUCCCCCGGCGCCCGGCGGCUCGAGCCCGGGUAAGUGAAAAUAGUCUGCAUGCCGCCGGGCGCCAUGCCUGCAGGUCGACUCUAGAAAACAUG,binding signal,PUM1 PUF domain R6-FWG,2.45 log2 enrichment (interaction score)
same,binding signal,PUM1 PUF domain R6-GFQ,0.48 log2 enrichment (interaction score)
GGCUAGAACUAGUGGAUCCCCCGGCGCCCGGCGGCUCGAGCCCGGGUAAGUGUGAAUAGUCUGCAUGCCGCCGGGCGCCAUGCCUGCAGGUCGACUCUAGAAAACAUG,binding signal,PUM1 PUF domain R5-NRV,2.59 log2 enrichment (interaction score)
GGCUAGAACUAGUGGAUCCCCCGGCGCCCGGCGGCUCGAGCCCGGGUAAGUGGAAAUAGUCUGCAUGCCGCCGGGCGCCAUGCCUGCAGGUCGACUCUAGAAAACAUG,binding signal,PUM1 PUF domain R6-PFE,2.11 log2 enrichment (interaction score)
GGCUAGAACUAGUGGAUCCCCCGGCGCCCGGCGGCUCGAGCCCGGGUAAGUGUAAAUUGUCUGCAUGCCGCCGGGCGCCAUGCCUGCAGGUCGACUCUAGAAAACAUG,binding signal,PUM1 PUF domain R1-QWR,3.12 log2 enrichment (interaction score)
GGCUAGAACUAGUGGAUCCCCCGGCGCCCGGCGGCUCGAGCCCGGGUAAGUGUUAAUAGUCUGCAUGCCGCCGGGCGCCAUGCCUGCAGGUCGACUCUAGAAAACAUG,binding signal,PUM1 PUF domain R5-KFR,4.62 log2 enrichment (interaction score)
same,binding signal,PUM1 PUF domain R5-RMR,2.49 log2 enrichment (interaction score)
GGCUAGAACUAGUGGAUCCCCCGGCGCCCGGCGGCUCGAGCCCGGGUAAGUGUAAAUAGUCUGCAUGCCGCCGGGCGCCAUGCCUGCAGGUCGACUCUAGAAAACAUG,binding signal,PUM1 PUF domain R5-KFR,4.71 log2 enrichment (interaction score)
same,binding signal,PUM1 PUF domain R5-DYD,1.97 log2 enrichment (interaction score)
same,binding signal,PUM1 PUF domain R4-SNA,1.52 log2 enrichment (interaction score)
same,binding signal,PUM1 PUF domain R6-FWG,3.61 log2 enrichment (interaction score)
same,binding signal,PUM1 PUF domain R4-MPH,3.32 log2 enrichment (interaction score)
same,binding signal,PUM1 PUF domain R6-GFQ,6.29 log2 enrichment (interaction score)
same,binding signal,PUM1 PUF domain R8-RWE,3.03 log2 enrichment (interaction score)
same,binding signal,PUM1 PUF domain R6-TWK,2.26 log2 enrichment (interaction score)
same,binding signal,PUM1 PUF domain R5-NRV,2.44 log2 enrichment (interaction score)
GGCUAGAACUAGUGGAUCCCCCGGCGCCCGGCGGCUCGAGCCCGGGUAAGCGUAAAUAGUCUGCAUGCCGCCGGGCGCCAUGCCUGCAGGUCGACUCUAGAAAACAUG,binding signal,PUM1 PUF domain R8-RWE,4.69 log2 enrichment (interaction score)
same,binding signal,PUM1 PUF domain R8-KKV,2.53 log2 enrichment (interaction score)
GGCUAGAACUAGUGGAUCCCCCGGCGCCCGGCGGCUCGAGCCCGGGUAAGUGUAAUUAGUCUGCAUGCCGCCGGGCGCCAUGCCUGCAGGUCGACUCUAGAAAACAUG,binding signal,PUM1 PUF domain R3-RAP,3.87 log2 enrichment (interaction score)
GGCUAGAACUAGUGGAUCCCCCGGCGCCCGGCGGCUCGAGCCCGGGUAAGUCUAAAUAGUCUGCAUGCCGCCGGGCGCCAUGCCUGCAGGUCGACUCUAGAAAACAUG,binding signal,PUM1 PUF domain R7-KCQ,4.46 log2 enrichment (interaction score)
same,binding signal,PUM1 PUF domain R7-KRV,5.35 log2 enrichment (interaction score)
GGCUAGAACUAGUGGAUCCCCCGGCGCCCGGCGGCUCGAGCCCGGGUAAGUGUCAAUAGUCUGCAUGCCGCCGGGCGCCAUGCCUGCAGGUCGACUCUAGAAAACAUG,binding signal,PUM1 PUF domain R5-KSI,3.85 log2 enrichment (interaction score)
same,binding signal,PUM1 PUF domain R5-KFR,5.4 log2 enrichment (interaction score)
same,binding signal,PUM1 PUF domain R5-DYD,5.78 log2 enrichment (interaction score)
same,binding signal,PUM1 PUF domain R5-RMR,3.2 log2 enrichment (interaction score)
GGCUAGAACUAGUGGAUCCCCCGGCGCCCGGCGGCUCGAGCCCGGGUAAGUGUAAAUCGUCUGCAUGCCGCCGGGCGCCAUGCCUGCAGGUCGACUCUAGAAAACAUG,binding signal,PUM1 PUF domain R1-QWR,8.29 log2 enrichment (interaction score)
GGCUAGAACUAGUGGAUCCCCCGGCGCCCGGCGGCUCGAGCCCGGGUAAGUUUAAAUAGUCUGCAUGCCGCCGGGCGCCAUGCCUGCAGGUCGACUCUAGAAAACAUG,binding signal,PUM1 PUF domain R7-KCQ,2.98 log2 enrichment (interaction score)
same,binding signal,PUM1 PUF domain R7-ENS,4.45 log2 enrichment (interaction score)
